# mHTT CaM bind = inhibitors of human mutant huntingtin-calmodulin interaction | P42858 | AlphaScreen His-mHTT/GST-CaM binding, luminescence | inhibition, % at 15 µM | 190,000 compounds, 3.6% hits | AID 1671202;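 also: 0% = both proteins with DMSO and 100% = one protein alone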
# Pf apPOL block = Pf-apPOL DNA polymerase inhibition; AID 1794808; Recombinant Pf-apPOL, molecular beacon fluorescence, 1.5 h; inhibition, % at 10 µM; 210,000 compounds, 0.25% hits
# The depositor's hits bear a star; . = no result shown. Only a selection was taken, and hits are over-represented in it overall. Rule as the data show it: active = inhibition above about 50%; inactive = the rest.
SMILES,mHTT CaM bind,Pf apPOL block
O=C(NC1CCCCC1)C1CC(=O)N(CCc2c[nH]c3ccc(Cl)cc23)C1 (centres undefined),7.6,0.6
O=C(O)c1cccc(S(=O)(=O)N2CCCCCC2)c1,-14.6,-2.9
CC1CN(C(=O)CC(C)(C)C)CC(C)O1 (centres undefined),-1.4,-1.9
COc1cc(-c2c(C#N)c(N)nc(SC)c2C#N)cc(OC)c1OC,-1.5,-0.2
CC(O)CNC(=O)C(=O)NCCC1=CCCCC1 (centres undefined),-6.2,-6.7
Cc1ccc(S(=O)(=O)N2CCCC(C)(C(=O)NCc3ccccc3C)C2)cc1C (centres undefined),77.1*,-3.9
CC1CCN(C(=O)C2c3ccccc3CCN2CC(=O)Nc2ccc(F)cc2Cl)CC1 (centres undefined),88.0*,-8.9
Cc1[nH]c2ccccc2c1C(Nc1ccccc1F)c1ccccn1 (centres undefined),23.8,-13.3
O=C(CSc1nccn1-c1ccccc1)Nc1cc(C(F)(F)F)ccc1Cl,13.0,-8.0
O=C(Cc1csc(Nc2ccc(Cl)cn2)n1)N1CCN(c2ccccc2F)CC1,12.3,-2.4
O=C(Nc1cccc(C(F)(F)F)c1)N1CCC2(CC1)Nc1ccccc1-n1cccc12,97.4*,3.7
COc1cc(/C=C2/C=C(c3ccc(C)cc3)OC2=O)ccc1C,19.0,-2.2
CCn1ccc2oc(C)c(C(=O)N3CCN(c4cccc(Cl)c4)CC3)c2c1=O,93.7*,2.9
COc1cccc(C2C=C(c3cccc(Br)c3)Nc3nnnn32)c1OC (centres undefined),65.0*,-4.7
CC(=O)N1CCN(C(=O)c2cc3cn(C(C)C)cc3s2)CC1,12.8,-1.3
CC1=C(C(=O)Nc2ccc(Br)c(C)c2)C2(CCC(C)CC2)OC1=O (centres undefined),99.0*,5.4
O=C(COc1cccc(N2C(=O)C3C4C=CC(C5CC45)C3C2=O)c1)c1ccc(F)cc1 (centres undefined),-9.0,-6.4
COc1ccc(NC(=O)c2cnn3c2NC(c2cccs2)CC3C(F)(F)F)cc1OC (centres undefined),29.0,0.5
CCCNC(=O)c1ccc2ncc3c(=O)n(-c4ccc(Cl)cc4)[nH]c3c2c1,57.5*,-1.6
CCC(CC)C(=O)N1CCc2c(c(C(=O)NCc3ccc(Cl)cc3)nn2C)C1,71.4*,-1.6
COc1cccc(NCc2ccc([N+](=O)[O-])s2)c1,48.4,-2.6
COc1ccc(N2CN=c3s/c(=C\c4ccc(OC)c(OC)c4)c(=O)n3C2)cc1,29.0,-3.1
Cc1cccnc1NS(=O)(=O)c1ccc2[nH]c3c(c2c1)CCCC3,11.6,-5.5
O=C(c1ccc(Br)o1)N1CC(c2nc(-c3cnccn3)no2)C1,-8.4,-6.5
Cc1nc2c(C(=O)NC3CCCCC3)cnn2c(C)c1Cc1ccc(F)cc1,-1.0,24.5
SMILES,mHTT CaM bind,Pf apPOL block
Cc1cc(NC(=O)CSc2nc3ccccc3s2)no1,-24.3,-0.1
Cc1ccc(F)cc1S(=O)(=O)N1CCCC(C)(C(=O)NCc2ccc(F)cc2)C1 (centres undefined),7.9,-6.2
CC(=O)N(C)CC(=O)N1N=C(c2ccc(C)c(C)c2)CC1c1ccc(C)cc1 (centres undefined),58.4*,-2.0
O=S(=O)(NCc1ccc2c(c1)OCO2)c1ccc2[nH]c3c(c2c1)CCCCC3,96.2*,-4.8
COc1cc(C(c2c(C)[nH][nH]c2=O)c2c(C)[nH][nH]c2=O)ccc1O,6.0,0.3
Cc1nc(Nc2ccc(O)cc2)nc(Nc2ccc(O)cc2)c1[N+](=O)[O-],56.8*,0.3
O=C(Nc1ccc(N2CCCC2)cc1)c1ccccc1[N+](=O)[O-],83.7*,-5.9
COc1cccc(CN2CCc3c(cc(C(=O)NC(C)C)n3C)C2)c1,34.0,2.1
CN1CCc2cc(C(CNC(=O)Cc3cccc4ccccc34)N3CCOCC3)ccc21 (centres undefined),60.9*,-37.9
CCOc1ccc(CCNC(=O)CCc2cn(C)c3ccccc23)cc1OCC,38.0,-16.8
Cc1nc(CC(=O)NC2CCc3[nH]c4c(Cl)cccc4c3C2)c(C)s1 (centres undefined),95.4*,-11.6
Cc1cccc(Nc2nc(-c3ccccn3)cs2)c1,97.0*,-1.0
CC1(C)CC=C(c2cnc3ccccc3c2)c2cc(C(=O)Nc3ccc(C(=O)O)cc3)ccc21,.,-11.0
Cc1cc(OCC(=O)N2CCC(C(N)=O)CC2)cc(C)c1Br,7.9,48.0
CC1CC(=O)NN=C1c1ccc(N2CCOCC2)c([N+](=O)[O-])c1 (centres undefined),3.4,-6.0
Cc1cc(S(=O)(=O)N2CCc3nc[nH]c3C2)ccc1F,10.8,-0.5
CCCNc1cc(N2CCC(CCC(=O)Nc3cc(C)ccc3OC)CC2)ncn1,58.8*,-6.1
CC(C)c1cc(C2CCCN2C(=O)c2cc(-c3ccccc3Cl)on2)on1 (centres undefined),-25.9,-3.2
Clc1ccc2c(c1)C1CC(c3cccnc3)=NN1C1(CCCCC1)O2 (centres undefined),51.0*,-23.2
COc1cc(/C=C2/C(=O)N(c3ccccc3)N=C2C)c([N+](=O)[O-])cc1OC,0.0,-5.2
O=C(CSc1nccn1-c1ccc([N+](=O)[O-])cc1)Nc1cc(C(F)(F)F)ccc1Cl,51.0*,-8.4
Cc1cc(NC(=O)c2noc3c2CCCCC3)nn1Cc1ccc(Cl)cc1,-8.2,-4.2
O=C(c1ccco1)N1CCC(CCOCc2ccc(F)cc2)CC1,10.8,-2.1
Cn1c(=O)c(-c2nc(-c3cccc(F)c3)no2)c(O)c2ccccc21,-10.6,-0.4
COc1cc(OC)c2ccc(=O)oc2c1C(CC(=O)N1CCCC1)c1ccc2c(c1)OCO2 (centres undefined),35.5,4.4
SMILES,mHTT CaM bind,Pf apPOL block
Cc1ccccc1C(NC(N)=O)c1ccccc1 (centres undefined),-8.7,-4.2
O=C(Nc1cccc2ccc(-n3ccnc3)nc12)c1ccc2c(c1)OCO2,-10.1,-0.3
Oc1c(Cl)cc(Br)cc1C=Nc1ccc2ncccc2c1,82.0*,0.1
CC(=O)N1CCc2ccc(C(=O)NC3CCCCCC3)cc21,-4.1,-1.5
Cc1cccc(COC[C@H](CC(C)C)N2CCN(C(=O)c3ccc(C(F)(F)F)cc3)CCC2=O)c1,90.3*,-2.2
CCc1ccc(C)nc1NC(=O)c1snnc1C,.,0.9
CC1=NN(c2ccc(Br)cc2)C(=O)/C1=C/c1ccc(N(C)C)cc1,37.0,3.3
Cc1cc(C)n2nc(SCCC(=O)NC3CCCCCCC3)nc2n1,32.0,-9.6
O=C(CCN1CCOCC1)N1CCCc2c1c(=O)oc1ccc(O)cc21,-9.0,-2.6
COc1ccc(NC(=O)c2ccc(-c3cccc(Cl)c3)o2)cc1OC,26.9,-5.4
